Consider 101 compounds from PubChem BioAssay AID504326 (The Scripps Research Institute Molecular Screening Center, 2011).

Out of some 340,000 compounds screened, about 990 (0.29%) were called active. The sample as a whole holds a higher share of actives than the screen did. A number with no mark means an inactive call. Cut-off read from the data, not from the text of the source: active = activation above about 18%; inactive = the rest.

The target in this assay is Mu-type opioid receptor (Homo sapiens) + Delta-type opioid receptor (Homo sapiens) (UniProt P35372+P41143). Description: inducers of mu-delta opioid receptor heterodimers – cell-based, luminescence, primary screen (AID 504326).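 Note: 0% = vehicle-treated cells and 100% = reference agonist.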 Particulars: cells, OPRM1-OPRD1 heterodimerization, at 9.3 µM, hits give high values.
Mu-type opioid receptor (Homo sapiens) + Delta-type opioid receptor (Homo sapiens), sequence (P35372 whole entry, looked up): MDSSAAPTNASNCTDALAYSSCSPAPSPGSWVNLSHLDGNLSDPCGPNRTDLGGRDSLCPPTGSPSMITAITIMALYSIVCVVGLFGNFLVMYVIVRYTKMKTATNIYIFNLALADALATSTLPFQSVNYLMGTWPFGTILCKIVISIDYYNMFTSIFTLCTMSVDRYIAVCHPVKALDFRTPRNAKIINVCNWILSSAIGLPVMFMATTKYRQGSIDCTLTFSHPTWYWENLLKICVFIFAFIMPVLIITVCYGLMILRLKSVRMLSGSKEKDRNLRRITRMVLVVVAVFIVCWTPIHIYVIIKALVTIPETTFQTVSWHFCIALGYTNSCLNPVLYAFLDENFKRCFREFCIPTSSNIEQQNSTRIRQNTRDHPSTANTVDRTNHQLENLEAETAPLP
Mu-type opioid receptor (Homo sapiens) + Delta-type opioid receptor (Homo sapiens), sequence (P41143 whole entry, looked up): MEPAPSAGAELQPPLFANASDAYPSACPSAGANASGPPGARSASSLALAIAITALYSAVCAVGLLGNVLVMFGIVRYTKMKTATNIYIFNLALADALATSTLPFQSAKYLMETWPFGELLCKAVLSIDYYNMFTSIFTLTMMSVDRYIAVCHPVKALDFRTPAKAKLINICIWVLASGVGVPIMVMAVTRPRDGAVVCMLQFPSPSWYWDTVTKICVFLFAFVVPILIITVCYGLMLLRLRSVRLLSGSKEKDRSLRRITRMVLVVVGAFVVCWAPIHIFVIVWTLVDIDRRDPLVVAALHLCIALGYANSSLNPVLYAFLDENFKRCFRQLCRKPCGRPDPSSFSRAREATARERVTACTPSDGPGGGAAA
Consider `CCOc1ccc(C(=O)Nc2ccc(S(=O)(=O)NCC3CCCO3)cc2)cc1OCC` (stereo unspecified), for which the activation is -4.05%.

Take `NS(=O)(=O)c1ccc(CCNc2nc(C(F)(F)F)nc3ccccc23)cc1`: the activation is -1.85%.

As to `COc1cccc(/C=N/Nc2ccc(S(=O)(=O)Nc3ccccc3C(=O)O)cc2[N+](=O)[O-])c1O`, the activation was -1.24%.

For `COC(=O)C1=C(C)N(C)C(=S)NC1c1cc(OC)ccc1OC` (stereo unspecified), the activation is 1.16%.

Consider `O=C(c1cccc([N+](=O)[O-])c1)N1CCN(Cc2ccccc2)CC1`, for which the activation is -2.62%.

Take `Cc1c(NC(=O)C(C)OC(=O)c2c3c(nc4ccccc24)CCC(C)C3)c(=O)n(-c2ccccc2)n1C` (stereo unspecified): the activation was -2.46%.

For the compound `COc1ccc(C2Nc3ccccc3C(=O)N2c2ccc(F)cc2)cc1Cn1nnc2ccccc21` (stereo unspecified), the activation was 29.4% (active).

On to `Cc1ccc(OCC(=O)Nc2ccc(N3CCN(C(=O)c4ccco4)CC3)cc2)c(C)c1`, for which the activation is 2.18%.

`CCc1nc2ccccc2c(C(=O)OC2CCCCC2=O)c1C` (stereo unspecified): the activation is -2.96%.

In the case of `CN(C)C(CNC(=O)Cc1ccc([N+](=O)[O-])cc1)c1ccccc1` (stereo unspecified), the activation was 67.1% (active).

For `O=C(CC(=O)N/N=C\c1cccc(Cl)c1Cl)NCc1ccccc1`, the activation was 1.01%.

With `O=[N+]([O-])c1ccc(N2CCSCC2)cc1O`, the activation is 0.34%.

`CCOc1ccc(Br)cc1S(=O)(=O)Nc1ccc(C(=O)OC(C)C(=O)N(C)c2ccccc2)cc1` (stereo unspecified): the activation was 2.35%.

Regarding `COc1ccc(C(CNCC(=O)Nc2ccccc2F)N(C)C)cc1` (stereo unspecified), the activation was 149% (active).

As to `COc1ccc2c(CC(=O)NNC(=O)c3ccccc3F)coc2c1`, the activation is -0.31%.

`O=C(COc1ccc2ccc(=O)oc2c1)NCC(O)c1ccccc1` (stereo unspecified): the activation is -1.9%.

In the case of `CC(C)(C)OC(=O)N1CCC(NC(=O)c2[nH]cnc2C(=O)N[C@@H](Cc2ccccc2)C(=O)OCc2ccccc2)CC1`, the activation is 21.9% (active).

With `N#C/C(=C(/O)COc1cccc2ccccc12)c1nc2ccccc2[nH]1`, the activation is 20.5% (active).

For the compound `CN1CCN(NC(=O)Nc2ccc(Br)cc2)CC1`, the activation is -3.59%.

On to `CCn1c(SCC(=O)Nc2ccc(C)cc2)nc2nc3c(cc2c1=O)CCCC3`, for which the activation was -0.65%.

Turning to `COc1cc(/C=N/NC(=O)c2ccoc2C)ccc1OCCN1CCCCC1`, the activation was -0.79%.

In the case of `COc1ccc(C(CCN(Cc2ccc(OC)c(OC)c2)C(=O)CCl)c2ccccc2)cc1` (stereo unspecified), the activation is 91.3% (active).

Take `Cc1ccc2nc(-c3ccncc3)cc(C(=O)Nc3ccc(OC(F)F)cc3)c2c1`: the activation is 8.59%.

Take `CC(Sc1nnc(CNC(=O)c2ccccc2F)n1C)C(=O)Nc1nccs1` (stereo unspecified): the activation was -0.21%.

For the compound `COc1ccc(C2Nc3ccccc3C(=O)N2Cc2ccccc2)cc1Cn1nnc2ccccc21` (stereo unspecified), the activation is 15.1%.

For `COc1cccc(NC(C)=[N+](C)CCNS(=O)(=O)c2ccc(Cl)cc2)c1`, the activation was -2.81%.

As for `COCCN(C(=O)CCC(=O)Nc1nccs1)C(C(=O)NCCC(C)C)c1ccc(F)cc1` (stereo unspecified), the activation is -1.57%.

As to `COc1cccc(CC2(CO)CCCN(Cc3nc(-c4cccs4)oc3C)C2)c1` (stereo unspecified), the activation is 0.45%.

As for `COCCOC1CCN(C(=O)c2ccc(OC)c(OC3CCN(C(C)C)CC3)c2)CC1`, the activation is -3.67%.

In the case of `COc1cc(/C=N/NC(=O)Cc2ccccc2)cc(OC)c1OC`, the activation was -1.52%.

Regarding `O=C(CSc1nnc(CN2CCCC2)n1-c1ccc(F)cc1)c1ccc2c(c1)OCO2`, the activation was -2.96%.

With `Cc1ccc(N=C2NC(=O)c3cccc([N+](=O)[O-])c32)cc1`, the activation is -1.31%.

Regarding `COC(=O)Cn1nc(-c2ccccc2)c2cc(Cl)ccc21`, the activation is -1.42%.

Turning to `CC(=O)NC(NC(=S)Nc1c(C)n(C)n(-c2ccccc2)c1=O)C(Cl)(Cl)Cl` (stereo unspecified), the activation was -0.74%.

Turning to `CC(C)(C)c1nnc2sc(SCC(O)=C(C#N)c3nc4ccccc4[nH]3)nn2c1=O`, the activation was -3.45%.

Take `CCN(CC)P(=O)(Nc1ccc(SC(F)F)cc1)c1ccc(N(C)C)cc1NC(=O)c1ccco1` (stereo unspecified): the activation is -0.5%.

`CC1CN(CCCOc2ccccc2-c2ccccc2)CC(C)O1` (stereo unspecified): the activation is 4.64%.

In the case of `COC(=O)c1ccc(C23CC4(C2)[C@H](CN(Cc2cccnc2)[C@@H]4c2ccccc2)C3c2ccc(Cl)nc2)cc1` (stereo partly specified), the activation was 19.2% (active).

With `CCOC(=O)c1c(NC(=O)CNC2CCCc3ccccc32)sc(C(N)=O)c1C` (stereo unspecified), the activation is 9.2%.

For the compound `COc1cc(C(=O)OCC(=O)NC23CC4CC(CC(C4)C2)C3)cc(OC)c1OC`, the activation was -1.44%.

Regarding `CCNC(=S)N1CCN(c2ncccn2)CC1`, the activation is -2.13%.

Take `CCOC(=O)C1=C(C)c2ccccc2OC1(C)C(=O)OCC` (stereo unspecified): the activation is -0.33%.

As for `CN(C(=O)c1ccc(NC(=O)Cc2cccc(NC(=O)C3CCN(C(=O)c4ccccc4)CC3)c2)cc1)C1CC1`, the activation is -0.88%.

On to `Cc1ccc(Nc2nc(Cl)c(C=O)s2)cc1`, for which the activation is 4.48%.

Take `CCOc1ccc(NC(=O)C2CC(=O)N=C(N)S2)cc1` (stereo unspecified): the activation was -2.05%.

`COc1cc2c(cc1OC)CC1(CCCCC1)N=C2`: the activation is -3.02%.

For `CC(OC(=O)c1ccc([N+](=O)[O-])cc1)C(=O)NCC1CCCCC1` (stereo unspecified), the activation was 0.26%.

Consider `CCC(C)(C)C1CCC(=NNC(=O)c2ccc(Br)o2)CC1` (stereo unspecified), for which the activation was -0.98%.

On to `Cc1ccc(CN2C(=O)N/C(=C/c3cc(C)n(-c4ccccn4)c3C)C2=O)cc1`, for which the activation is -1.23%.

With `CCC(C(=O)OCC(=O)Nc1ccc(C(=O)Nc2ccc(OC)cc2)cc1)c1ccccc1` (stereo unspecified), the activation is 19.4% (active).

As to `CCOc1cc(S(=O)(=O)NC2CC(C)(C)NC(C)(C)C2)ccc1F`, the activation is -2.58%.

With `COC(=O)C1=C(O)/C(=C/c2ccc(OCC(=O)Nc3ccccc3)cc2)N=C1C`, the activation is -3.18%.

For the compound `CC(C)(C)C(=O)NC(NC(=S)Nc1ccc(S(N)(=O)=O)cc1)C(Cl)(Cl)Cl` (stereo unspecified), the activation was 0.71%.

Regarding `COc1cccc(/C=N/Nc2cc(C)nc(-c3ccccc3O)n2)c1O`, the activation was 35.6% (active).

Regarding `CC(=O)c1ccc(S(=O)(=O)Nc2ccc(C(=O)NCC(c3ccccc3)N(C)C)cc2)cc1` (stereo unspecified), the activation is 0.68%.

With `COc1ccccc1CNC(=O)c1ccc(Cl)c(S(=O)(=O)N2CCCC2)c1`, the activation was -1.63%.

For `CCC(C(=O)OCC(=O)Nc1c(Cl)cc(Cl)cc1Cl)c1ccccc1` (stereo unspecified), the activation was 6.24%.

On to `COCCN(CCOC)S(=O)(=O)c1ccc(/C(O)=C(\C#N)c2nc3ccccc3[nH]2)cc1`, for which the activation was -0.63%.

Regarding `CN(C)CCCN(C(=O)c1ccc(S(=O)(=O)N2CCCCCC2)cc1)c1nc2ccc(Br)cc2s1`, the activation is 1.54%.

`Cc1ccc(-n2c(SCC(=O)NCCC3=CCCCC3)nc3n[nH]c(C)c3c2=N)cc1Cl`: the activation was 27.3% (active).

With `CCN1C(=NCCc2cccnc2)N[C@@H](c2ccccc2)C(C(=O)OC)=C1C`, the activation is 0.22%.

On to `N#C/C(=C(/O)Cc1cccc2ccccc12)c1nc2ccccc2s1`, for which the activation is -0.06%.

Take `Clc1ccc(COn2c(-c3ccc(Cl)cc3Cl)nc3ncccc32)cc1`: the activation was 55.9% (active).

`CCOc1ccc(OCC)c(-c2c(=O)n(OCc3ccc(Cl)cc3)c3ccccc3[n+]2[O-])c1`: the activation is -0.14%.

Take `CCOC(=O)Cc1ncccc1C(=O)Nc1ccc(OC(F)(F)F)cc1`: the activation was -3.8%.

For the compound `O=C(NCc1ccccc1)c1onc(CSc2ccncc2)c1C(=O)NCc1ccccc1`, the activation was -1.19%.

For `CNC(=O)NC(=O)C(C)N1CCN(C/C=C/c2ccccc2)CC1` (stereo unspecified), the activation is 0.24%.

In the case of `COc1ccc(-n2nnnc2CNC(=O)c2ccc3ccccc3c2)cc1`, the activation is -0.36%.

As to `Cc1cc(NC(=O)c2cc3ccccc3o2)no1`, the activation is -2.3%.

As to `CCC(C(=O)OCC(=O)Nc1ccccc1-c1ccccc1)c1ccccc1` (stereo unspecified), the activation is 12.4%.

Consider `CC(OC(=O)/C=C/c1ccccc1)C(=O)NC1CCCCC1C` (stereo unspecified), for which the activation is -0.81%.

For the compound `CCOC(=O)C1=C(O)/C(=C/c2ccc(OCC(=O)Nc3ccc(C)cc3)cc2)N=C1C`, the activation is 40.8% (active).

For the compound `CN1C(CC(=O)Nc2ccc(Br)cc2)c2ccccc2CC1(C)C` (stereo unspecified), the activation was 77.8% (active).

In the case of `CN(C)CCCN(C(=O)c1ccc(S(=O)(=O)N2CCCc3ccccc32)cc1)c1nc2ccc(F)cc2s1`, the activation was 268% (active).

On to `O=C(Nc1ccncc1)c1cc(-c2ccccn2)nc2ccc(Br)cc12`, for which the activation was -0.71%.

Regarding `COc1ccc(NC(=O)CN(C)C(=O)c2ccc(COc3ccccc3)o2)cc1`, the activation is -1.92%.

In the case of `CCCN1Cc2cccc(C(=O)NCc3ccccc3)c2C1=O`, the activation is -0.19%.

Take `COCCCNc1nc2c(-c3cccc(C)c3)nnn2c2ccc(Cl)cc12`: the activation is 41.8% (active).

In the case of `Oc1cccc2ccc(/C=C/c3ccc(Br)s3)nc12`, the activation was 1.72%.

Turning to `Cc1ccc(F)cc1S(=O)(=O)Nc1cccc(C(=O)N2CCCC(C(N)=O)C2)c1` (stereo unspecified), the activation is 3.39%.

With `N#C/C(=C(/O)COC(=O)COc1ccc(Cl)cc1)c1nc2ccccc2[nH]1`, the activation was 24.4% (active).

Turning to `CCN1CCC2(CC1)N=C(c1ccc(F)cc1)C(=S)N2C(=O)c1ccc(C)cc1`, the activation was 13.8%.

As for `CC(C)N(Cc1nnc(-c2ccccc2Br)o1)C(=O)c1cc(Cl)nc2ccccc12`, the activation was -1.2%.

`COc1ccc(CNC(=O)c2cc(C(=O)C3CC3)c[nH]2)cc1`: the activation is -1.28%.

Turning to `CCN(CC(=O)Nc1ccc(S(=O)(=O)N2CCCC2)cc1)CC(=O)Nc1cccc(OC)c1`, the activation is -3.32%.

Take `O=C1N/C(=C/c2cccs2)C(=O)N1Cc1ccc(F)cc1`: the activation was 18.9% (active).

`O=C(NCc1ccccn1)c1cnc2sccn2c1=O`: the activation is -2.49%.

Consider `Cc1cc(C)cc(C(=O)N(CCc2ccccc2)C2=CC3CCC(C2)N3C)c1` (stereo unspecified), for which the activation is 104% (active).

Regarding `COc1ccc2sc(N(CCCN(C)C)C(=O)c3ccc(S(=O)(=O)N(C)C4CCCCC4)cc3)nc2c1`, the activation was -0.93%.

As to `Clc1ccc(-c2cc(-c3ccccn3)on2)c(Cl)c1`, the activation is -0.72%.

As for `CC1CCCCC12NC(=O)N(CC(=O)OCC(=O)NCc1ccc(F)cc1)C2=O` (stereo unspecified), the activation was -0.67%.

For the compound `CCc1ccc(NC(=O)COC(=O)c2cccs2)cc1`, the activation was 0.52%.

As for `CSc1n[nH]c(=S)n1N`, the activation is -1.24%.

For the compound `O=C(NCc1ccccn1)Nc1ccc(Cl)cc1`, the activation is -2.12%.

As for `CN1CCN(c2ccc([N+](=O)[O-])c(Sc3nc4ccccc4[nH]3)c2)CC1`, the activation is 55.9% (active).

In the case of `Cc1cc2c(cc1C)N(Cc1ccccc1)C1=NCCCN12`, the activation was -3.79%.

`C=CCOc1ccc(/C=C/C(=O)OC(C)C(=O)Nc2ccc(NC(C)=O)cc2)cc1` (stereo unspecified): the activation is -0.11%.

Regarding `COc1ccc(NC(=O)CCCN2C(=O)C(c3ccccc3)Oc3cccnc32)cc1` (stereo unspecified), the activation was 2.07%.

Take `COc1ccc(CCNC(=O)CN(c2ccccc2)S(C)(=O)=O)cc1OC`: the activation was 0.27%.

Consider `COc1ccc(-n2nnnc2-c2nc3ccccc3s2)cc1`, for which the activation was 20.4% (active).

With `COc1cccc(-n2c(SCC(=O)NC3CCCCC3)nc3n[nH]c(C)c3c2=N)c1`, the activation is 0.14%.
